# CYP2C9 inh: inhibitors of human CYP2C9. P11712. CYP2C9 Supersomes, luciferin-H conversion, luminescence. inhibition, % at 5 µM. actives 20% (n = 96,000). AID 777;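 active means blocking of liver enzyme CYP2C9 beyond about 50% at 5 µM, limit read from the data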
# CYP2C19 activ: increases human CYP2C19 enzyme activity; 96,000 tested, under 10 active; recombinant CYP2C19, luciferin-H EGE luminescence; active compounds read high; 0 = fully inhibited enzyme, 1 = untreated enzyme; activation factor at 5 µM; P33261;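 active means activation factor of at least 2 at 5 µM in the primary screen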
# CYP2C19 inhib: inhibitors of human CYP2C19; CYP2C19 Supersomes, luciferin-H EGE luminescence, 30 min; inhibition, % at 5 µM; actives 21% (n = 96,000);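 active means CYP2C19 inhibition above a set limit at 5 µM in the primary screen, cut at about 50% in these data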
# CYP2C9 act: increases human cytochrome P450 2C9 activity; P11712; recombinant CYP2C9, luciferin-H conversion, luminescence; active compounds read high; factor 1 = untreated enzyme, 0 = blocked; activation factor at 5 µM; actives 1.4% (n = 96,000); AID 1024;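 active means activation factor of 2 or more for CYP2C9 at a 5 µM dose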
# Cav3 T inh: blocks human Cav3.2 T-type calcium channel; O95180; Cav3.2-expressing cells, Fluo-4 calcium fluorescence FDSS; active compounds read low; B-score at 10 µM; actives 4% (n = 100,000); AID 449739;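 active means single-dose well whose peak fluorescence ratio is a statistical outlier from its plate by either plate-standardised score or position-corrected B-score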
# Numbers stand for hits; - = inactive; . = no result given. The list is not random: actives were taken first. Their share in the collection is about 27%.
SMILES,CYP2C9 inh,CYP2C19 activ,CYP2C19 inhib,CYP2C9 act,Cav3 T inh
COc1ccc(CCNC(=O)CCNS(=O)(=O)c2cccc3nsnc23)cc1OC,-,-,72,-,-
CSc1cccc(NS(=O)(=O)c2ccc3c(c2)oc(=O)n3C)c1,53,-,97,-,-
CCOC(=O)C1=C(C)NC2=C(C(=O)CCC2)C1c1cn(Cc2ccc(Cl)cc2Cl)nc1-c1ccccc1 (centres undefined),83,-,51,-,.
Cc1ccsc1/C=C1/SC(=O)N(CC(=O)N2CCOCC2)C1=O,-,-,-,-,-
S=c1[nH]nc(-c2cc3ccccc3o2)n1Cc1ccccc1,.,.,.,.,-
CCC(=O)N(Cc1ccc(S(N)(=O)=O)cc1)C1CC(=O)N(c2ccc(OC)cc2)C1=O (centres undefined),-,-,-,-,-
O=C(CSc1nnc(C2CC2)n1-c1ccccc1)NCCc1ccccc1,-,-,-,-,-
O=C(NCc1ccco1)c1cccc(S(=O)(=O)N2CCCCC2)c1,.,.,.,.,-
Cn1c(=O)[nH]c(=O)c2c1nc(SCCN1CCCCC1)n2CCCc1ccccc1,-,-,-,-,-
Cc1csc(NC(=O)CSc2nnc(Cc3cccn3C)n2CCc2ccccc2)n1,-,-,-,-,-8.4
O=C(COC(=O)[C@@H]1CCCN1C(=O)c1cccs1)NCCc1ccccc1,-,-,60,-,-
CCC(=O)N(CCC(c1ccco1)c1ccccc1OC)Cc1cccs1 (centres undefined),96,-,96,-,-5.8
CCOC(=O)C1C(=O)N(C(=O)c2ccc(OC)cc2)CC1c1ccccc1 (centres undefined),-,-,-,-,-
CCOc1ccc(-c2nnc3sc(COc4ccccc4)nn23)cc1,-,-,-,-,-
COCCN1C(=O)N[C@@H](c2cccc(C(F)(F)F)c2)[C@H](C(C)=O)[C@H]1C,.,.,.,.,-
Cc1cc2cc(CNC(=O)c3ccc(S(=O)(=O)N4CCCC4)cc3)ccc2n1C,82,-,-,-,-
Cc1ccc2[nH]c(=O)c(CN(Cc3ccccc3)Cc3nnnn3C3CCCC3)cc2c1,65.7,-,93.2,-,-
COc1ccc(OC)c(NC(=O)C(CC(C)C)NC(=O)C2CCCCC2)c1 (centres undefined),-,-,-,-,-
Cc1cc(C)cc(C(=O)N2CC(C)OC(C)C2)c1 (centres undefined),88,-,-,-,-
Cn1c(=O)cc(SCC(=O)Nc2ccccn2)c2ccccc21,-,-,-,2.5,-
O=C(NC(Cc1ccccc1)c1ccc2c(c1)OCCCO2)c1ccccc1 (centres undefined),65,-,-,-,-
CC(=O)c1sc(N)c(C(=O)OC(C)C)c1C,-,-,80,-,-
N#Cc1nc(COc2ccccc2Cl)oc1N1CCCCCC1,.,.,.,.,-
CC(C)NC(=O)C12CC3CC(C1)CC(n1cnc(Cl)n1)(C3)C2,-,-,-,-,-
CCn1c(C)c(C)c2cc(C(=O)Nc3cccc(Cl)c3)ccc21,-,-,-,2.4,.
SMILES,CYP2C9 inh,CYP2C19 activ,CYP2C19 inhib,CYP2C9 act,Cav3 T inh
CC(=O)NCC(=O)OCN1C(=O)c2ccccc2C1=O,.,.,.,.,-
COc1cc2c(cc1NC(=O)CSc1ccccn1)oc1ccccc12,-,-,-,-,.
NCCCCCNC(=O)/C=N\O,-,-,-,-,-
Cc1cc(NC(=O)c2cncc(Br)c2)no1,-,-,-,-,-
Cc1cc(C)nc(SCCC(=O)N(C)C)n1,-,-,-,-,-
Cc1ccc(S(=O)(=O)Cc2ccc(C(=O)N3CCN(c4ccccn4)CC3)o2)cc1,69.6,-,-,-,-
COc1ccc(OC)c(N(CC(=O)NCc2ccncc2)S(C)(=O)=O)c1,52,-,78,-,-
CC(C)(C)[C@@H]1C=C(C(=O)N2CCN(Cc3ccc4c(c3)OCO4)CC2)O[C@H](OCc2ccc(CO)cc2)C1,.,.,.,.,-
Cc1ccc(NC(=O)c2c(C(F)(F)F)nn(C)c2SCc2cccc(C(F)(F)F)c2)cc1C,92,-,-,-,-
COc1ccc(NS(=O)(=O)c2ccc(O)c(C(=O)OCC(=O)N3CC(C)OC(C)C3)c2)cc1 (centres undefined),81.5,-,70.8,-,-
O=C1CC(N2CCN(c3cccc(C(F)(F)F)c3)CC2)C(=O)N1c1ccccc1F (centres undefined),84,-,-,-,-3.2
O=C1NC(=O)/C(=C/c2ccccc2Oc2ccc(Cl)cc2)S1,72,-,-,-,-
CC1(C)Cc2c(sc3c2c(=N)n(Cc2ccco2)c(=O)n3CC(=O)Nc2cccc(Cl)c2)CO1,-,-,-,-,-5.22
O=C(NCc1ccc2c(c1)OCO2)c1cc2ncc(Br)cn2n1,-,-,-,-,-
Cn1cc(C(=O)c2ccc(Cl)cc2Cl)cc1C(=O)N/N=C(\N)COc1ccc(F)cc1,-,-,-,-,-6.1
